# LASV entry inh = qHTS for Inhibitors of binding or entry into cells for Lassa Virus; Potency, µM (titrated, usually from 37.9 µM), for inactives: at the top dose activity change, negative = inhibition, hits mostly inhibitors; Lassa virus pseudotype entry inhibition, cell reporter; hit rate 1.2% among 300,000; calls by dose curve; tested in HEK293 cells; also: potency is read from the fitted curve at half-maximal effect; nearly all actives have a fitted effect of over 50% in size
# Vaccinia Venus = qHTS for Stage-Specific Inhibitors of Vaccinia Orthopoxvirus: Venus Reporter Primary qHTS; AID 720580, 2013; Potency, µM (top dose mostly 36.5 µM), for inactives: at the top dose activity change, negative = inhibition, actives largely listed as inhibitors; Vaccinia virus Venus reporter expression, fluorescence; hit rate 0.46% among 330,000; calls by dose curve; tested in A549 cells; also: potency is read from the fitted curve at half-maximal effect; nearly all actives have a fitted effect of over 30% in size
# Vaccinia mCherry = qHTS for Stage-Specific Inhibitors of Vaccinia Orthopoxvirus: mCherry Reporter Primary qHTS | Vaccinia virus mCherry reporter infection, fluorescence | Potency, µM (doses to about 36.5 µM), without a hit: at the top dose activity change, negative = inhibition, most hits filed as inhibitors | hit rate 0.63% among 310,000; calls by dose curve; tested in A549 cells; also: potency is read from the fitted curve at half-maximal effect; nearly all actives have a fitted effect of over 35% in size
# FMDV antiviral = High Throughput Screening for Foot and Mouth Disease Virus Antivirals; FMDV antiviral cell-based qHTS; Potency, µM (highest dose often 57.9 µM), without a hit: at the highest dose activity change, negative = inhibition, actives largely listed as inhibitors; hit rate 1.2% among 410,000; AID 1159524, 2015; calls by dose curve; tested in HEK293T cells; also: read-out not given here; potency is read from the fitted curve at half-maximal effect; nearly all actives have a fitted effect of over 45% in size
# HCMV antiviral = qHTS Assay for inhibitors of the human cytomegalovirus (HCMV); HFF cells, HCMV-luciferase reporter, 72 h; stronger effect = lower value; activity change, negative = inhibition, % at 57.5 µM; hit rate 4.5% among 410,000; AID 1259415, 2018; in the data active = activity change below about -60%; inconclusive = no clear call, values can overlap the other calls; inactive = above about -39%
#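 Two compound doses tested in HFFs infected with HCMV-luciferase, MOI 1 PFU/cell, 72 h at 37C. Lysate luminescence read with OneGlo; data normalized against buffer-only and 10uM Salinomycin inhibitor controls.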
# MARV entry inh = qHTS for inhibitors of binding or entry into cells for Marburg Virus; Marburg virus pseudotyped entry inhibition, cell reporter; Potency, µM (top dose mostly 37.8 µM), without a hit: at the top dose activity change, negative = inhibition, usual class: inhibitors; hit rate 1.8% among 300,000; AID 540276, 2011; calls by dose curve; tested in HEK293 cells; also: potency is read from the fitted curve at half-maximal effect
# The depositor's hits bear a star; i = inactive; ? = inconclusive; / = no result given; ! = not active in a repeat; [ ] = dose if it differs, or a comment. Sampled rows, rich in hits. Any-hit rate of the full collection: about 6.5%. % is scaled to controls: 0 for no effect and ±100 for the full control effect.
SMILES,LASV entry inh,Vaccinia Venus,Vaccinia mCherry,FMDV antiviral,HCMV antiviral,MARV entry inh
Cc1ccc(C)c(N2CCN(C(=O)CCS(=O)(=O)c3ccc4c(c3)NC(=O)CO4)CC2)c1,/,/,/,-49%,-73*,/
CCN(CC)c1sc(S(=O)(=O)c2ccccc2)nc1S(=O)(=O)c1ccc(C)cc1,?,-21%,-18%,36%,-73*,?
O=C(C1CCC1)N1CCc2cc(S(=O)(=O)NCCN3CCN(c4ccccc4F)CC3)ccc21,16µM*,?,?,-22%,-27,13µM*
CC(C)c1ccc(OCC(=O)NNC(=S)NC(=O)C2CC2)cc1,?,?,-17%,0%,-98*,?
COc1ccc(Sc2ccc(NC(=O)c3ccccc3Cl)cc2C#N)cc1,?,-29%,/,-18%,-26,?
O=C(CSc1c[nH]c2ccccc12)NC1CCCC1,/,/,/,-4%,-12,/
Cc1cccc(N2CCN(S(=O)(=O)c3ccc4c(c3)NC(=O)C(C)S4)CC2)c1C (stereo not given),/,/,/,-22%,-79*,/
S=C(NCCN1CCOCC1)Nc1cccc(Cl)c1,6%,-6%,-15%,8%,27,?
CC12CCC(C/C1=N/OC(=O)c1cccc([N+](=O)[O-])c1)C2(C)C (stereo not given),/,/,/,-20%,-65*,/
CCOc1ccc(Nc2oc(-c3ccc(COc4ccc(OC)cc4)o3)nc2C#N)cc1,-2%[46.1 µM],-24%,?,-20%,-81*,-25%[46.1 µM]
Cc1c(C(=O)Nc2cccc(C(F)(F)F)c2)oc2ccc(S(=O)(=O)N3CCOCC3)cc12,-6%,/,/,?,-2,-29%
Nc1ncnc2c1nc(-c1ccccc1)n2C1OC(CO)C(O)C1O (stereo not given),/,0%,6%,-9%,11,/
CC1(C)Cc2ccccc2C(/C(=N\Nc2cccc(Cl)c2)C(N)=O)=N1,?,?,?,?,-102*,?
CCC(C)N1C(=O)/C(=C\c2cnc(N(C)C)nc2)C(=O)NC1=S (stereo not given),6%,12%,7%,22µM*,-39,?
COc1ccc(NC(=O)N(C)[C@H]2C[C@H]3c4[nH]c5ccc(-c6ccc7c(c6)OCO7)cc5c4CCN3C[C@H]2[C@H](C)O)cc1,/,?,?,-30%,-1,/
Cc1ncc2c(c1CNC(=O)c1ccc3c(c1)OCO3)CCN(C(=O)c1coc3c1C(=O)CCC3)C2,/,2%,-7%,8%,/,/
O=S(=O)(C/C(=C/CO)S(=O)(=O)c1ccccc1)c1ccccc1,?,/,/,7.9µM*,-106*,1.8µM*
CCn1c(=O)c2cc(C(=O)NCCc3cc(OC)ccc3OC)sc2c2ccccc21,6%[46.1 µM],-5%,1%,-10%,-10,-2%[46.1 µM]
Cc1ccc2[nH]c(=O)c(C(c3nnnn3Cc3ccccc3)N3CCc4ccccc43)cc2c1 (stereo not given),?,/,/,-10%,8,10µM*
O=S(=O)(N1CCN(c2nc(-c3cccs3)nc3ccccc23)CC1)C(F)(F)F,/,-19%,-3%,/,/,/
S=C(NCCCc1cnc[nH]1)NCCCN(CCc1ccccc1)c1ccc(Br)cn1,/,-20%,-12%,/,/,/
O=C(NC1CCCC1)c1cnn2c1NC(=C1CC1)C=C2C(F)F,/,-30%,-22%,/,/,/
CCc1nc(N=Nc2c(O)[nH]c3ccccc23)c2c3c(sc2n1)CCC3,-1%,10µM*,16µM*,9%,?,-13%
O=C(N/N=C/c1ccccn1)c1ccccc1,?,6%,?,-23%,30,?
O=C(O)c1ccc(-n2cccc2/C=N/NC(=O)c2cc3cc(Br)ccc3o2)cc1,/,/,/,/,/,-12%[46.1 µM]
SMILES,LASV entry inh,Vaccinia Venus,Vaccinia mCherry,FMDV antiviral,HCMV antiviral,MARV entry inh
O=S(=O)(c1cccs1)N1CCN(C/C=C/c2ccccc2)CC1,-15%,-21%,/,-11%,-14,-16%[46.1 µM]
CC(C)NC(=O)COC(=O)CNC(=O)C1CCCCC1,/,-15%,4%,/,/,/
COc1ccc(N2C(c3ccsc3)=Cc3cc4c(cc3C2c2c[nH]c3ccccc23)OCO4)cc1 (stereo not given),/,-4%,15%,-4%,-95*,/
N#Cc1c(Nc2ccccc2Cl)s[nH]c1=O,-14%[46.1 µM],-5%,-8%,-18%,-87*,5%[46.1 µM]
COc1cc(OC)c(OC)cc1/C=C/c1nc2ccccc2o1,/,5%,-15%,/,/,/
CSCCC(NS(=O)(=O)c1ccc(Cl)cc1)C(=O)OCC(=O)c1c(C)[nH]c2ccccc12 (stereo not given),?,?,?,35µM*,39,12µM*
COc1ccc(CC(=O)Nc2cccc(S(=O)(=O)N3CCOCC3)c2)cc1OC,/,/,/,?,-66*,/
CCOC(=O)c1c(C)oc2ncnc(N3CCN(c4ccccc4OC)CC3)c12,5%[46.1 µM],-8%,-8%,?,-6,/
CC1=NN(c2ccccc2)C(=O)/C1=C\c1cc(C)n(-c2cccnc2)c1C,?,-6%,i,9%,-73*,7%
CC(=O)Oc1ccc2c(=O)oc(-c3ccccc3)nc2c1,0%[46.1 µM],-4%,i,24%,27,23%[46.1 µM]
Cc1cc(C)c(S(=O)(=O)N2CCC(n3c(C(F)(F)F)nc4cccnc43)CC2)c(C)c1,2%[46.1 µM],11%,1%,11%,2,/
Clc1ccccc1CSc1nc(NCCc2ccccc2)c2ccccc2n1,-3%[46.1 µM],-17%,-15%,?,64,/
COc1ccc(-c2nc(C)c(CCNS(=O)(=O)c3cc(C)c(C)cc3C)s2)cc1,-20%[46.1 µM],-14%,-20%,53%,-23,/
Cc1ccc(O)c(C(CC(=O)NCc2cccnc2)c2ccccc2)c1 (stereo not given),2%,2%,7%,-20%,-19,?
CCOc1ccc(NS(=O)(=O)c2ccc3[nH]c4c(c3c2)CCCCC4)cc1,-21%[46.1 µM],-21%,-4%,0%,-103*,/
Cc1c(Cl)cccc1NC(=S)NC1CCN(Cc2ccccc2)CC1,?,-29%,?,0%,-91*,16µM*
COc1cccc(NC(=O)CN2C(=O)CC(c3ccco3)Sc3ccccc32)c1 (stereo not given),/,-4%,-8%,-22%,-105*,1%[46.1 µM]
Cc1ccc(-c2nnc(Nc3ccc(Br)cc3)c3ccccc23)cc1S(=O)(=O)N1CCN(C)CC1,11µM*,-30%,?,-16%,-40,/
COc1ccccc1OCC(=O)N/N=C/c1c(O)ccc2ccccc12,/,/,/,/,-109*,/
CCOc1ccc(CNC(=O)c2ccc3c(c2)nc2n3CCCCC2)cc1,?,-8%[7.34 µM],-12%[7.34 µM],28%,27,/

# Assay outcomes as filed in PubChem BioAssay.
